We go through 27 molecules from PubChem BioAssay AID504845 (National Center for Advancing Translational Sciences (NCATS), 2011).

The structures appear in SMILES notation. Among all 390,000 compounds or so, about 150 (0.038%) were called active. A call without a number means that no potency is given here. Another 3% or so got no clear call; they are omitted. Calls follow the shape of the dose curve; as a rule, active = well fitted inhibition curve with a large enough effect; inconclusive = small, poorly fitted or top-dose-only effect; inactive = no such curve, though single readings can be large or run the other way. This excerpt belongs to a sample that is enriched for actives.
Potency is read from the fitted curve at half-maximal effect.

Chain of Regulator of G-protein signaling 4 (Homo sapiens) (P49798 whole entry, looked up, the tested form may be a part): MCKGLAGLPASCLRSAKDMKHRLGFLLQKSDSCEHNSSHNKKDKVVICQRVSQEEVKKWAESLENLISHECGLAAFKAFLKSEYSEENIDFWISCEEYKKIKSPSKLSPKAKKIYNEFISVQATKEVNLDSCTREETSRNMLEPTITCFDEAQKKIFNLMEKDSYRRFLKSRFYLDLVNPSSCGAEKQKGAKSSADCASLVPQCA

This assay has as its target Regulator of G-protein signaling 4 (Homo sapiens) (UniProt P49798). Nature of the assay: Inhibitors of Regulator of G Protein Signaling (RGS) 4: qHTS. Also: nearly all actives have a fitted effect of over 75% in size. The settings on record: Transcreener GDP fluorescence polarization, RGS4-accelerated GTP hydrolysis; series mostly up to 114 µM. From the text: G-protein-coupled receptors (GPCRs) are well-established targets for drug discovery and development. Members of the "regulator of G-protein signaling" (RGS)-protein superfamily have recently emerged as critical modulators of specific GPCR signaling pathways. […] Combining specific RGS domain inhibitors with existing GPCR agonists should potentiate cellular responses and could also increase the specificity of action of existing therapeutics. Small molecule modulators of RGS domain activity should also have clinical utility in inhibiting or potentiating the actions of endogenous GPCR agonists. In particular, the diversity of RGS proteins with highly localized and dynamically regulated distributions in the human brain makes this family of proteins attractive targets for pharmacotherapy of central nervous system (CNS) disorders such as Parkinson's disease, schizophrenia, and anxiety.
This assay was used to screen the NIH Molecular Libraries Small Molecule Repository (MLSMR) in order to identify a small molecule that inhibits RGS4.
NIH Chemical Genomics Center [NCGC]
NIH Molecular Libraries Probe Centers Network [MLPCN]
Assay Submitter (PI): David Siderovski, University of North Carolina Chapel Hill (School of Medicine)
Two microliters of 500nM (2x working concentration) is dispensed into black medium-binding solid-bottom Kalypsys plates. Then with the Kalypsys pintool 23nl of control and compounds are transferred; the control compound is […] CCG-4986 (working concentration). After a 10 minute incubation at room temperature 2ul of antibody is added with the Kalypsys dispenser; (-)RGS4/Transcreener GDP solution in columns 3 and 4 which consisted of 10nM (2x working concentration) Alexa633, 20uM GTP, and 20 ug/ml GDP antibody and (+)RGS4/Transcreener GDP solution in columns 1,2, and 5 to 48 which consists of 900nM RGS4 (2x working concentration), 10nM Alexa633, 20 ug/ml GDP antibody. The plate is centrifuged at 1000 RPM for 15 seconds to remove any possible bubbles and then incubated for 5 minutes at ambient room temperature. An initial fluorescent polarization read (620 nm/688 nm) is performed on the Envision before the plate is incubated for 90 minutes at 30 deg C at a relative humidity of 80%. The plate is once more centrifuged at 1000 RPM for 15 seconds and another Envision fluorescent polarization (620 nm/688 nm) read is carried out.
Take `CCc1ccc(CN(Cc2ccco2)C(=O)c2ccccc2Cl)cc1`: the Potency result was “inactive”. For the molecule `Cc1ccc2oc3c(c(=O)c2c1)C(c1ccc(O)cc1)N(Cc1ccc2c(c1)OCO2)C3=O` (configuration not stated), the Potency result was “inactive”.

For the molecule `Cc1ccccc1CSCCNC(=O)C1CCN(S(=O)(=O)Cc2ccccc2)CC1`, the Potency entry was “inactive”.

In the case of `CCn1c2ccccc2c2cc(NC(=O)COc3ccc(C)cc3C)ccc21`, the Potency entry is “inactive”. Turning to `CCCNC(=O)C(CC)n1nc(CC)n2c(cc3oc(C)cc32)c1=O` (configuration not stated), the Potency entry was “inactive”. As for `COc1ccccc1N1CCN(C[C@@H]2CN3C(=O)N(C)c4ccccc4C3=N2)CC1`, the Potency entry is “inactive”. Regarding `COc1ccc(CCCOC(Cn2ccnc2)c2ccc(OC)cc2)cc1` (configuration not stated), the Potency entry was “inactive”. For `COc1ccc(OC)c(NC(=O)CSC2=Nc3ccccc3C3=NC(CC(=O)NCc4ccc(F)cc4)C(=O)N23)c1` (configuration not stated), the Potency result is “inactive”. To `CCCCC/C=C\CC1OC1CCCCCCCC(=O)O` (configuration not stated) belongs 37.7 µM (active); to `COc1ccc(-c2noc(CSc3nnc(-c4ccccc4)n3-c3ccc(F)cc3)n2)c(OC)c1`, “inactive”; to `Cc1ccc(C)n1-c1nnc(N2CCC(C(=O)NCc3ccccc3Cl)CC2)s1`, “inactive”.

Regarding `Cc1ccc(/C(=C/CN2CCCC2)c2ccccn2)cc1`, the Potency result was “inactive”. The result for `COc1ccccc1C(=O)NCCn1cc(SCc2ccccc2Cl)c2ccccc21` reads “inactive”; that for `COc1cc(CN(CC2CCCO2)C(=O)c2ccccc2F)cc(OC)c1OC` (configuration not stated), “inactive”; that for `Cc1c(C(=O)NCc2ccccc2Br)oc2ccc3c(c12)C(=O)CC(C)(C)O3`, “inactive”.

Consider `CCn1cc(C(=O)NCCc2ccccc2)c(=O)c2cc(S(=O)(=O)N3CCCCCC3)ccc21`, for which the Potency result was “inactive”. For `CCCCCCCCCCCC(=O)O`, the Potency entry is “inactive”. In the case of `Cc1ccccc1CNC(=O)c1cccc(NC(=O)c2nsc3ccccc23)c1`, the Potency result is “inactive”.

With `Cc1ccc(NC(=O)c2cccc(N(C)C)c2)cc1NC(=O)c1ccc(O)cc1`, the Potency result was “inactive”. Regarding `Nc1ccc2c3c(cccc13)C(=O)NC2=O`, the Potency entry is “inactive”. Regarding `COc1ccc(-c2ccc(C3C4C=CCCC4(C)C(=O)N3Cc3ccccc3)c(F)c2)cc1OC` (configuration not stated), the Potency result was “inactive”. Regarding `Cc1ccc(C)c(S(=O)(=O)n2nc(C)c(S(=O)(=O)N3CCC(C)CC3)c2C)c1`, the Potency result is “inactive”.

Regarding `CCCc1nn2c(=O)cc(COC(=O)c3ccc(NC(=O)COc4ccc(F)cc4)cc3)nc2s1`, the Potency result was “inactive”. To `O=C(NCC(c1ccc(Cl)cc1)N1CCOCC1)c1ccccc1F` (configuration not stated) belongs “inactive”.

Regarding `O=C(COc1ccc(Cl)cc1)Nc1ccc(-c2nc3cc(Cl)ccc3o2)c(O)c1`, the Potency result was “inactive”. Turning to `CCN(CC)/[N+]([O-])=N/Oc1cc(O/[N+]([O-])=N/N2CCCC2CO)c([N+](=O)[O-])cc1[N+](=O)[O-]` (configuration not stated), the Potency entry was “inactive”. The result for `CCc1ccccc1NC(=O)N1CCC2(CC1)Oc1ccccc1C(=O)N2Cc1ccccc1F` reads “inactive”.
